# Compound activity: PubChem BioAssay, several laboratories
# This is a sample that favours compounds with a hit; in the whole collection about 3.2% have one here.
# Mtb FBA inh: Mtb FBA enzyme inhibitors, primary screen, biochemical, fluorescence, strain H37Rv. purified M. tuberculosis FBA, fluorescence read-out. hit rate 2.3% among 360,000. inhibition, % at 1 µM. AID 588726, 2011. Fructose-bisphosphate aldolase (Mycobacterium tuberculosis (strain ATCC 25618 / H37Rv)), …; in the data active = inhibition above about 27%;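 also: 0% = vehicle and 100% = reference inhibitor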
# TcdB GH inh: TcdB glycohydrolase inhibitors, primary screen, biochemical, single point, plate reader; TcdB glycohydrolase enzymatic assay; inhibition, % at 9.99 µM; hit rate 0.24% among 350,000
# Target sequence (P18177 whole entry, looked up): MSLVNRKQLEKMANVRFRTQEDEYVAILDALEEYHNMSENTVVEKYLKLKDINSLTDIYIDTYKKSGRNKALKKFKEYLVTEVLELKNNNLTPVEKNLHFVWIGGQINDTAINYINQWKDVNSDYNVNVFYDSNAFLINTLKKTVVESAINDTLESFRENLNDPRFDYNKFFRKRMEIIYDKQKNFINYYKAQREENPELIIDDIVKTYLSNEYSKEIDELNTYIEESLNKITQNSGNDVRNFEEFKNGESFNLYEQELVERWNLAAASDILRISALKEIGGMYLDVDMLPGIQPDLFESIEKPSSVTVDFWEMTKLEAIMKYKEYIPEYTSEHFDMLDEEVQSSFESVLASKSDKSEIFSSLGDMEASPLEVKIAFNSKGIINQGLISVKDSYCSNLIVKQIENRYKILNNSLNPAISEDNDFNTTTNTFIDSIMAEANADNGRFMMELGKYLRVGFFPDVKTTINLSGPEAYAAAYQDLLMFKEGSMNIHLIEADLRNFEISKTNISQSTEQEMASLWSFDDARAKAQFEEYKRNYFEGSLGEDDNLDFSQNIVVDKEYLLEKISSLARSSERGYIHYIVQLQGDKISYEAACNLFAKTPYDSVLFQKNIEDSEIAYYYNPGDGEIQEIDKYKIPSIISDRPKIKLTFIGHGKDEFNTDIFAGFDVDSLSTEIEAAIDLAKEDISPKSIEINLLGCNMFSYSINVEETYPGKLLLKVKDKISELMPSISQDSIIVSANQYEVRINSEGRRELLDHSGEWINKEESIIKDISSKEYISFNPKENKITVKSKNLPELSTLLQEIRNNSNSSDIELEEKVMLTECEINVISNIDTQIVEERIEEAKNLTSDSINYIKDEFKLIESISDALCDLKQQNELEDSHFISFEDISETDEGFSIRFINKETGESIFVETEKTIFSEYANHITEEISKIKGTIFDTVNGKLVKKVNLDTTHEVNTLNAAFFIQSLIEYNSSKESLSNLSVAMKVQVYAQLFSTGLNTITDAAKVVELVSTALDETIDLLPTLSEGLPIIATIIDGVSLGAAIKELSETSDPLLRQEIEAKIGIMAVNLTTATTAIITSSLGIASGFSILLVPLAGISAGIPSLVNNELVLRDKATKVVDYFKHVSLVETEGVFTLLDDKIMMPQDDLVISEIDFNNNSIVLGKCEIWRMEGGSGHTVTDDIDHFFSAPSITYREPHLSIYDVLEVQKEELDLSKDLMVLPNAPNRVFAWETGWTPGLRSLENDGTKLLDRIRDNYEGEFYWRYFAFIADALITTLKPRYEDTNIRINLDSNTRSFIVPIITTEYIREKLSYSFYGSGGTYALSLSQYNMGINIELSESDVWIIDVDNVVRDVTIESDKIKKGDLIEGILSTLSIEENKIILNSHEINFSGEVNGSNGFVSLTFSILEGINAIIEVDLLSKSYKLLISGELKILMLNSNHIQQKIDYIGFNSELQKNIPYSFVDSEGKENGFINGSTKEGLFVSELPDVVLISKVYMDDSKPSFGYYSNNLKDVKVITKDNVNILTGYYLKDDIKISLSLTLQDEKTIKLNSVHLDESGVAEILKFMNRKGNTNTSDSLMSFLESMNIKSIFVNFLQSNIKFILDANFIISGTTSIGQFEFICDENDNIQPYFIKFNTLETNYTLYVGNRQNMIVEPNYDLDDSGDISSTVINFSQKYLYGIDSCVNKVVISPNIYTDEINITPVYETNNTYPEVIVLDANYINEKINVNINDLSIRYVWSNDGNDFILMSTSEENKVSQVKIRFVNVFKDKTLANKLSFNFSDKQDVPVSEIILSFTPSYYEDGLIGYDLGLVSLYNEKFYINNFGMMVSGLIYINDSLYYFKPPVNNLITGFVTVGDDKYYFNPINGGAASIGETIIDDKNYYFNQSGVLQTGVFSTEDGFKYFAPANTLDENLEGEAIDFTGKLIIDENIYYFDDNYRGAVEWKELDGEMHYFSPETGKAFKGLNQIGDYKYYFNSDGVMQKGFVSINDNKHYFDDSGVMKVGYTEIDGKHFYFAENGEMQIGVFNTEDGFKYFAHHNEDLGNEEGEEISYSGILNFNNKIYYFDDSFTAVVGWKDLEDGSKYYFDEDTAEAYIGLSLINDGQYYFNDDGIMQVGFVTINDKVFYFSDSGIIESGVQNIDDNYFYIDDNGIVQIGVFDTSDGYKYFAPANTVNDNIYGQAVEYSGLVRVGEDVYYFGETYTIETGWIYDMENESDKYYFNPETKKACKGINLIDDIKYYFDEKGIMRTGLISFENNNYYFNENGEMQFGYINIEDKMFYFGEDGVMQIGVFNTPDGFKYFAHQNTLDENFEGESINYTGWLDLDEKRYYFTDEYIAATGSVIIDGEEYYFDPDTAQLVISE
# PrPC surface inh: inhibitors of human cell surface prion protein PrPC, primary screen, cell-based, TR-FRET; Major prion protein (Homo sapiens), P04156; TR-FRET read-out; inhibition, % at 13.8 µM; hit rate 0.43% among 370,000; AID 720596, 2013; in the data active = inhibition above about 24%; also: 0% = median of the test wells and 100% = reference compound wells
# GDH-TPI counter-1: GDH-TPI coupling enzyme inhibitors, primary screen, artefact control for M. tuberculosis FBA inhibitor project, biochemical, absorbance, full deck. GDH-TPI coupled enzyme counterscreen, NADH absorbance. hit rate 1.2% among 360,000. AID 588335, 2011. inhibition, % at 4.8 µM; in the data active = inhibition above about 30%;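 also: 0% = DMSO wells and 100% = wells lacking the enzyme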
# Yp Topo-I inh: Yersinia pestis topoisomerase I inhibitors, primary screen, biochemical, cleavage product accumulation, plate reader, single point; DNA topoisomerase I (Yersinia pestis CO92); Y. pestis Topo-I cleavage product accumulation; AID 504884, 2011; activity, % at 10 µM; hit rate 0.064% among 360,000; in the data active = activity above about 50%, passing the limit was not always enough
# Mtb FBA confirm: M. tuberculosis aldolase blockers, biochemical, fluorescence, strain H37Rv, confirmation; hit rate 78% among 5,600; AID 651616, 2012; purified M. tuberculosis FBA, fluorescence read-out; inhibition, % at 1 µM; shares compounds with Mtb FBA inh; in the data active = inhibition above about 27%;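 also: 0% = vehicle wells and 100% = reference inhibitor wells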
# GDH-TPI counter-2: GDH-TPI coupling enzyme inhibitors, artefact control for M. tuberculosis FBA inhibitor project, biochemical, fluorescence, high throughput; shares compounds with Mtb FBA inh; GDH-TPI coupled enzyme counterscreen; inhibition, % at 1 µM; hit rate 81% among 5,600; AID 652141, 2013
# An asterisk follows results filed as active; / = no result shown; + = active, no number. Rule as the data show it, unless noted: active = inhibition above about 10%; inactive = the rest.
SMILES,Mtb FBA inh,TcdB GH inh,PrPC surface inh,GDH-TPI counter-1,Yp Topo-I inh,Mtb FBA confirm,GDH-TPI counter-2
Cc1cccc(C(=O)O)c1O,38*,5,2,1,3,87*,52*
CCCN1CCN(C(=O)Cn2nc(C)n3c(cc4c(OC)cccc43)c2=O)CC1,86*,0,-8,-3,4,169*,113*
CCCC(=O)N1CC2(CN(C)C2)c2c(n(C)c3cc(OC)ccc23)[C@@H]1CO,/,0,/,/,/,/,/
CC1CCc2c(sc(Nc3nc4c(F)cccc4s3)c2C(N)=O)C1 (configuration not stated),28*,/,6,15,11,113*,99*
O=C(Nc1ccccc1[N+](=O)[O-])c1cc2ccccc2nc1Cl,0,0,-3,-5,4,/,/
CCOC(=O)C1=C(C)NC(=O)NC1c1ccc(N(C)C)cc1 (configuration not stated),1,-1,6,-4,-6,/,/
COc1ccc(C[C@@H]2CCc3cnnn3COC[C@@H](Cc3ccccc3)NC2=O)cc1,/,-1,/,/,/,/,/
CCc1cc2c3c(c(=O)oc2cc1OCC(=O)OC)CCCC3,54*,1,-7,7,22,48*,31*
CCCc1nc2oc3c(NCCCN(C)C)ncnc3c2c2c1CCCC2,61*,3,-11,10,-8,+,+
C[C@@H]1CN([C@H](C)CO)C(=O)c2cc(/C=C/c3ccccc3)cnc2O[C@H]1CN(C)C(=O)NC1CCCCC1,60*,1,-13,12,12,75*,70*
COCC(=O)N1CC[C@@H]2[C@H](CO)Nc3ccc(C#Cc4cccc(F)c4)cc3[C@@H]21,/,0,/,/,/,/,/
COc1ccc(/C=C2\Oc3cc(OCC(=O)N4CCC[C@H]4C(=O)O)ccc3C2=O)c(OC)c1,-1,/,/,-3,4,/,/
CN1C(=O)c2cc(NC(=O)c3cccs3)ccc2OC[C@H]2O[C@H](CC(=O)NCCN3CCCCC3)CC[C@@H]21,/,0,/,/,/,/,/
COc1ccc(-c2cc3nc(-c4ccccc4)cc(N4CCN(C(C)=O)CC4)n3n2)cc1,70*,-10,5,21,29,2,1
CN1CCc2c(sc(/N=C/c3ccco3)c2C(N)=O)C1,40*,/,-10,21,1,42*,24*
CO[C@@H]1CN(C)C(=O)c2ccc(NC(=O)C3CC3)cc2OC[C@H](C)N(Cc2ccncc2)C[C@@H]1C,/,-1,/,/,/,/,/
Cc1ccccc1-c1ccc2c(c1)O[C@H](CN(C)C(=O)c1ccccn1)[C@@H](C)CN([C@H](C)CO)S2(=O)=O,/,0,/,/,/,/,/
CC(C)=CCOc1ccc2c(C)c(CC(=O)N3C[C@H]4C[C@@H](C3)c3cccc(=O)n3C4)c(=O)oc2c1C,107*,2,5,19,43,183*,129*
CCOc1ccc(C(C#N)N2CCOCC2)cc1OC (configuration not stated),-17,/,1,-7,-5,/,/
Cc1cccc(CNC(=O)c2ccc3c(c2)N(C)CCS3)c1,56*,0,19,7,7,34*,38*
O=C(C[C@H]1CC[C@@H]2[C@H](COC[C@H](O)CN2Cc2ccccc2F)O1)N[C@@H]1CCN(Cc2ccccc2)C1,/,1,/,/,/,/,/
Cc1ccc(Nc2c(-c3ccc(N4CCOCC4)cc3)nc3ncccn23)cc1C,1,2,-4,7,-4,/,/
O=C1c2ccccc2C(=O)N1/N=C/c1ccc(O)c(O)c1O,0,/,/,28,2,/,/
CCC(C)Sc1cccc(-c2nc3ccccn3c2NCc2ccccc2)c1 (configuration not stated),32*,0,5,5,-4,113*,91*
O=C(N/N=C/c1cn(-c2ccccc2)nc1-c1cc2ccccc2o1)c1c[nH]c2ccccc12,-1,0,16,11,2,/,/
SMILES,Mtb FBA inh,TcdB GH inh,PrPC surface inh,GDH-TPI counter-1,Yp Topo-I inh,Mtb FBA confirm,GDH-TPI counter-2
CCOCCCNC(=S)NCCCNc1nc2cc3c(cc2cc1C#N)OCO3,65*,1,-7,18,-8,188*,153*
C[C@H]1CN([C@@H](C)CO)C(=O)c2cc(C#CCN(C)C)cnc2O[C@H]1CN(C)C(=O)Nc1ccccc1F,/,1,/,/,/,/,/
CCN1c2ccccc2-c2nc3ccccc3n2C1c1ccccn1 (configuration not stated),51*,/,-5,6,3,+,+
N#Cc1c(N)n(CCNC(=O)c2ccccc2)c2nc3ccccc3nc12,98*,1,-8,0,0,+,+
OCCSc1ncnc2c1oc1ccccc12,-2,/,3,9,-2,/,/
CCOC(=O)Nc1cc2c(C)cc(=O)oc2cc1C,28*,/,2,8,0,54*,42*
NC(=O)COC(=O)c1cc(Cl)cc(Cl)c1N,89*,-1,-2,-6,-10,+,+
CC(=O)N1CCC2(CC1)CC(=O)c1cc(OCC(=O)N3CCC4(CC3)OCCO4)ccc1O2,58*,1,5,9,12,27*,25*
CCS(=O)(=O)N[C@@H]1C=C[C@H](CC(=O)NCc2ccc(Cl)cc2)O[C@H]1CO,/,1,/,/,/,/,/
N#Cc1nc(Cc2cccc3ccccc23)oc1NCc1ccco1,0,3,3,-2,35,/,/
CC=Cc1ccc2n(c1=O)C[C@@H]1[C@@H](CO)[C@H](C(=O)Nc3nccs3)N(Cc3ccccc3F)[C@H]21 (mixture of isomers),/,1,/,/,/,/,/
COc1ccc(C(=O)NCCCN2CCCC2=O)cc1,5,/,4,3,6,/,/
CN(C)c1oc(-c2ccccc2[N+](=O)[O-])nc1C#N,3,-2,2,4,-3,/,/
CCOC(=O)c1sc2nc(C)nc(Nc3ccc(OC)cc3)c2c1C,1,1,2,8,4,/,/
c1cc(Nc2ncnc3sc4c(c23)CCC4)ccn1,60*,1,5,5,1,8,-4
C[C@H](O)[C@@H]1C(=O)N2CCc3c([nH]c4ccccc34)[C@@H]2C[C@@H]1N(C)C(=O)NC1CCCCC1,87*,2,-17,11,10,157*,116*
O=C(COC(=O)c1ccccc1NCCO)NCc1cccs1,66*,0,0,3,10,20,24*
